# From PMC4336329 (PLoS ONE, 2015)
# The campaign covered roughly 310,000 compounds. About 2,200 (0.71%) showed an effect of 50% or more. Effects have a minus sign here. The sample holds strong results, similar compounds and a random draw of the others, so the mix is not that of the screen.
# Biological target: human ether-à-go-go-related gene (hERG) potassium channel (human, UniProt Q12809)
# Test: primary screen, population patch clamp on CHO cells stably expressing hERG; higher = less effect of the substance
# human ether-à-go-go-related gene (hERG) potassium channel, sequence (Q12809 whole entry, looked up): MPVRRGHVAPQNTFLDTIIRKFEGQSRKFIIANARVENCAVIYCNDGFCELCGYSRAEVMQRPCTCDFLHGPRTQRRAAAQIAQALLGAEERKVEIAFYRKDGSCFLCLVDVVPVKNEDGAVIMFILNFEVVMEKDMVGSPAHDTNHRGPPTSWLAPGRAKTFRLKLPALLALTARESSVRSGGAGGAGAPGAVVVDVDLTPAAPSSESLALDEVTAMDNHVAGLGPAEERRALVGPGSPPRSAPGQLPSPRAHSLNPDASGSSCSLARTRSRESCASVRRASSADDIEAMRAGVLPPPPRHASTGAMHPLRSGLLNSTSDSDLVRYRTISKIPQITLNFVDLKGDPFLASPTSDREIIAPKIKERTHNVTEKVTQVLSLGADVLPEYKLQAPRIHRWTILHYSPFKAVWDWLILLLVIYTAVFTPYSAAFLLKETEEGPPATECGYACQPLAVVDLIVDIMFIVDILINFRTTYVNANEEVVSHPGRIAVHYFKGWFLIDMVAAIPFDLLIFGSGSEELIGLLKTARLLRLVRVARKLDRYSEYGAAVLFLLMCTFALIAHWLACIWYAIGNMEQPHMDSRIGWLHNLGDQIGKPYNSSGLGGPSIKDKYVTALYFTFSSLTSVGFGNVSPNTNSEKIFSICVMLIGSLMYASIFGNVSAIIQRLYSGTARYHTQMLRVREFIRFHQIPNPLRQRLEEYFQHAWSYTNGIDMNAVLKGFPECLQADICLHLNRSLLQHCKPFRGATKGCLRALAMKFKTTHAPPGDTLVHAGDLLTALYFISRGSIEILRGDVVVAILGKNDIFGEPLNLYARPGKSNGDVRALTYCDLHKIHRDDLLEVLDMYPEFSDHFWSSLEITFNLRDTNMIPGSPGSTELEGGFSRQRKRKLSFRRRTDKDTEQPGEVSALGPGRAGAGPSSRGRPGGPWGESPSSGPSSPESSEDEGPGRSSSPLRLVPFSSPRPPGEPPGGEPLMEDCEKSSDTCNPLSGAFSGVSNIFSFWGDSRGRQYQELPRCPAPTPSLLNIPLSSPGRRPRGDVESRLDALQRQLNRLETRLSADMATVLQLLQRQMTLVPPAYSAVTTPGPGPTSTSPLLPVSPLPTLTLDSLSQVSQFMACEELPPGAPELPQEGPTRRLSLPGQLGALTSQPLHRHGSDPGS
row,SMILES,"hERG current change (%, negative = inhibition) at 1uM"
1,CC(=O)c1ccc(N2CCN(CC(=O)Nc3ccccc3C(=O)NC3CC3)CC2)c(F)c1,-5.91%
2,N=c1c(C(=O)NCc2ccco2)cc2c(=O)n3ccccc3nc2n1CCc1ccccc1,-84.2%
3,CN(CC#CC(O)(c1ccccc1)c1ccccc1)C(C)(C)C,-40.8%
4,CCNS(=O)(=O)c1ccc(CCC(=O)N2CCN(c3cc(Cl)ccc3C)CC2)cc1,12.4%
5,Cc1c(C(=O)N2CCN(CCc3ccccc3)CC2)oc2ccccc12,-36%
6,COc1cc(C(CCN2CCCC2)c2c(OC)cc(OC)c3c(-c4ccccc4)cc(=O)oc23)cc(OC)c1OC (centres unmarked),-10.9%
7,COc1cccc(OC)c1OCCCCN1CCCC1,4.67%
8,Cc1cc(C)c(S(=O)(=O)NCC2CCC(C(=O)NCCCN3CCC(C)CC3)CC2)c(C)c1 (centres unmarked),-52.9%
9,Cc1ccc(OCCNC(=O)c2ccc(NC(=O)CC3SC(N4CCCC4)=NC3=O)cc2)cc1 (centres unmarked),-6.94%
10,CCCC(=O)NC(=S)Nc1ccc(NC(=O)c2cccs2)cc1,-3.11%
11,O=C(CN1CCCC1)Nc1ccccc1C(=O)c1ccccc1,10.5%
12,COc1cc(N/C(N)=N/c2nc(C)cc(C)n2)c(OC)cc1Cl,-17.2%
13,CC(C)n1c(=N)c(C(=O)NCCc2ccccc2)cc2c(=O)n3ccccc3nc21,-78.6%
14,O=c1cc(-c2ccccc2)oc2ccccc12,13%
15,S=C(Nc1ccc(Cl)cc1Cl)N1CCN(c2ccccn2)CC1,12.7%
16,COc1ccccc1C(=O)N/C(=C\c1cn(C)c2ccccc12)C(=O)NCCCn1ccnc1,12.2%
17,CCN(CC)c1ccc(/C=C/c2ccc3ccc(OC)cc3[n+]2CC)cc1.[I-],-85%
18,COc1cccc(NC(=O)C2c3cc(OC)c(OC)cc3C(=O)N(C)C2c2cccnc2)c1 (centres unmarked),1.83%
19,Cc1ccc(C2=N/C(=C\c3cccnc3)C(=O)O2)cc1,3.52%
20,Cc1[nH]n(-c2ccc([N+](=O)[O-])cc2)c(=O)c1C=NCC1CCCO1 (centres unmarked),7.67%
21,Br.CCCCCCCCCCn1c2c(c(=N)c3c1CCC3)CCC2,-71.7%
22,CC12CCC(=O)N1C(C(=O)OCC(=O)Nc1cccc(S(=O)(=O)N3CCCCCC3)c1)CS2 (centres unmarked),-51.9%

row,SMILES,"hERG current change (%, negative = inhibition) at 1uM"
1,Cc1cc2c(cc1S(=O)(=O)NC1CCCCC1C)OCC(=O)N2 (centres unmarked),5.01%
2,COc1cc(NC(=S)NCc2cccnc2)cc(OC)c1,15.1%
3,Cc1nonc1OCCN1CCN(c2ccc([N+](=O)[O-])cc2)CC1,-100%
4,O=C1OC(Nc2ccc(Cl)cn2)c2ccccc21 (centres unmarked),2.2%
5,COc1ccc(OCC(=O)NCC(c2ccc(OC)cc2)N2CCCCC2)cc1 (centres unmarked),-1.58%
6,O=C(c1cc([N+](=O)[O-])ccc1Cl)N1CCN(c2ccc(F)cc2)CC1,0.85%
7,COc1ccccc1NC(=O)Cn1nnc(-c2ccccc2NC(=O)c2ccco2)n1,14.7%
8,COc1ccc(CNCC(O)(c2ccccc2)c2ccc(F)cc2)cc1 (centres unmarked),-45.9%
9,Brc1cccc(CNc2nc3ccccc3n2CCN2CCOCC2)c1,-56.7%
10,CO/N=C/c1ccc(N2CCN(C(=O)c3cccc(C(F)(F)F)c3)CC2)c([N+](=O)[O-])c1,-2.38%
11,O=C(NNC(=O)c1sc2cccc(Cl)c2c1Cl)Nc1ccccc1,13.9%
12,CCc1cccc2c(C=C(C#N)C#N)cn(CC(=O)N3CCCC3)c12,2.04%
13,CC(C(=O)Nc1cccc([N+](=O)[O-])c1)N1CCN(C/C=C/c2ccccc2)CC1 (centres unmarked),-74.2%
14,O=C1C=C(N2CCCCC2)C2(CCCCC2)O1,10.8%
15,Cc1nc(Nc2ccc3c(c2)OCCO3)c2c(C)c(C)sc2n1,-8.61%
16,CCCN(CCC)CCCNC(=O)c1cn(CC)c2ccc(S(=O)(=O)N(C)C3CCCCC3)cc2c1=O,-46.1%
17,CCN(CC(=O)Nc1c(F)cccc1F)C(=O)c1ccc2ncsc2c1,12.3%
18,COc1cccc(C(=O)NC2CC3CCC(C2)N3Cc2ccccc2)c1 (centres unmarked),-2.53%
19,COc1ccccc1/C=C/CN1CCC(n2nccc2NC(=O)C2CC2)CC1,-37.8%
20,Cn1c(SCCCC(=O)c2ccc(F)cc2)nnc1-c1ccncc1,-38.5%
21,CC1=CC(=O)C=C(C)C1=NOc1ccc([N+](=O)[O-])cc1,-11.7%
22,Cc1cc(=O)c(C(=O)O)nn1-c1cccc(C(F)(F)F)c1,-78.9%
